Assay outcomes (PubChem BioAssay)
Shown are actives, neighbours in structure and some others; about 1.7% of the full set was active somewhere.
Peg3 imprint = genomic imprint erasure induction. mouse ES Peg3-LacZ reporter, beta-gal luminescence, 40 h. 110,000 tested, 0.02% active. Potency, µM (series often up to 60.7 µM), actives largely listed as activators
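Gelatin-coated wells received 300 freshly trypsinized female ES cells with a Peg3LacZ-Neo reporter on the maternal allele, then incubated 40 hours at 37C. BetaGlo was added for 5 minutes at room temperature before a single luminescence read.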
IkB sig inh = suppresses IkB signaling in ABC-DLBCL reporter cells; ABC-DLBCL IkBa-CBG/CBR dual luciferase ratio, 4 h; response scale: scaled: untreated 0%, proteasome inhibitor 100%; Potency, µM (titrated, usually from 57.1 µM); 110,000 tested, 0.04% active; active means well fitted curve in the direction sought with a large enough effect in the signal ratio, not every such curve was filed as active; inconclusive means small, poorly fitted or top-dose-only effect, or a change in a side signal; the % refers to the signal ratio;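 further: the direction sought is a rising ratio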
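Luminescence ratio of IκBα-fused green versus native red beetle luciferase in OCI-Ly3 cells, 4 h post-doxycycline with compound; red signal alone, scaled from basal (0%) to zero light (-100%), flagged nonspecific or cytotoxic effects.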
p53ts 39C tox = cytotoxicity in p53ts cells at nonpermissive temperature; H1299-p53A138V viability at 39C, ATP luminescence, 24 h; Potency, µM (doses to about 46.1 µM), actives largely listed as cytotoxic; 130,000 tested, 1.5% active; AID 902; further: nearly all actives have a fitted effect of over 55% in size
p53ts 32C tox = p53ts cell cytotoxicity, permissive temperature; H1299-p53A138V at 32C, ATP luminescence viability, 24 h; 130,000 tested, 0.93% active; Potency, µM (doses to about 46.1 µM), usual class: cytotoxic; further: nearly all actives have a fitted effect of over 55% in size
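Cells: H1299 p53ts (A138V), 600/well, pre-incubated 16–30 h at 37C. Cpd up to 46 uM, 24 h, 32C. Readout: ATPlite luminescence, 20 min RT. Normalization: DMSO vs tamoxifen 100 uM. AC50 by Hill equation.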
Numbers stand for hits; . = inactive; ? = inconclusive; / = not tested or not shown; [ ] = dose if it differs, or a comment. Unless noted, the call rests on the fitted dose curve; in most records, active means well fitted curve in the direction sought with a large enough effect; inconclusive means small, poorly fitted or top-dose-only effect, or another doubt; inactive means no such curve, though single readings can be large; an effect the other way counts as inactive or inconclusive.

SMILES	Peg3 imprint	IkB sig inh	p53ts 39C tox	p53ts 32C tox
CC(=O)c1cccc(NC(=O)c2cc3c(s2)-c2c(C)cccc2OC3)c1	.[10.9 µM]	?	5µM	10µM
O=C(CCCN1CCC2(CC1)C(=O)N(CCc1ccc(N=C=S)cc1)CN2c1ccccc1)c1ccc(F)cc1	/	.	/	/
C[C@]12Cc3cn4c(nc3C=C1CC[C@H]1[C@@H]2CC[C@@]2(C)[C@H]1CC[C@@]2(O)C#N)nc1ccccc14	/	?	.	?
O=C1C=CC(=O)c2c1ccc1c2ccc2ccccc21	.	?	.	10µM
COC1=C[C@H]2[C@@H]3Cc4ccc(OC)c(O)c4[C@@]2(CCN3C)CC1=O	/	.[11.4 µM]	/	/
C=CCn1c(O)c(C(C)=NCc2cccnc2)c(=O)[nH]c1=O	.	.	.	.
Nc1nc2c(ncn2[C@@H]2O[C@H](CO)[C@@H](O)[C@@H]2O)c(=[SH+])[nH]1.O=[N+]([O-])c1ccc(O)[c]([Hg])c1	.[10.9 µM]	/	/	/
Cn1c(=O)c2[nH]cnc2n(C)c1=O.[CH2-][C@H](Cc1cccc2cc(C(=O)O)c(=O)oc12)OC.[Hg].[OH-]	.[10.9 µM]	.[11.4 µM]	.[9.22 µM]	.[9.22 µM]
CCn1cnc2c(Nc3cccc(Cl)c3)nc(N[C@@H]3CCCC[C@H]3N)nc21	/	?	13µM	10µM
CN1CCN(C(=O)COc2ccc(-c3nc4ccccc4s3)cc2)CC1	.	.	0.79µM	1µM
CCCCCCCC/C=C\CCCCCCCC(N)=O	.	.	32µM	.
COc1ccc(-c2cc(=O)c3cc(OCC(=O)OC(C)C)ccc3o2)cc1	.[10.9 µM]	?	3.2µM	3.2µM
COc1ccccc1NC(=O)c1oc2ccccc2c1NC(=O)c1ccccc1C(F)(F)F	.[10.9 µM]	.	16µM	?
N#CS.N=C=S.N=C=S.[Cu].[NH2-].[NH2-].[NH2-].[NH2-].c1ccc2ncccc2c1	.[10.9 µM]	.[11.4 µM]	.[9.22 µM]	.[9.22 µM]
CC[C@@]12CCCN3CC[C@@]4(c5ccc(OC)c(O)c5N(C(C)=O)[C@H]4CC1)[C@H]32	/	.[11.4 µM]	/	/
O=C(O)c1cc[c]([Hg][S]c2ncnc3nc[nH]c23)cc1	.[10.9 µM]	.[11.4 µM]	?	.[9.22 µM]
COc1ccc(NC(C)=O)cc1NC(=O)c1cccn(Cc2ccccc2)c1=O	.[10.9 µM]	?	.	.
C/C=C(\C)C(=O)O[C@@H]1C(C)=C2[C@H]([C@@H]1OC(=O)CCCCCCC)[C@@](C)(OC(C)=O)C[C@@H](OC(=O)CCC)[C@@]1(O)[C@H]2OC(=O)[C@]1(C)O	/	4µM	13µM	25µM
CCCN1CCC[C@H](c2cccc(C#N)c2)C1	/	.	.	.
CC[C@H](CO)NC(=O)[C@@H]1C=C2c3cccc4c3c(cn4C)C[C@@H]2N(C)C1	/	.	.	.
C=CCn1c(O)c(C(C)=NCc2cc(OC)cc(OC)c2)c(=O)[nH]c1=O	.	.	?	10µM
CC(=O)c1cccc(NC(=O)c2cccn(Cc3cccc(C)c3)c2=O)c1	.[10.9 µM]	?	.	.
